# PubChem BioAssay (NCATS)
# Results filed as inconclusive are left out. Where a call stands in place of a potency, no number is given. The source made the active and inactive calls. Calls come from the whole dose curve; as a rule, active = well fitted inhibition curve with a large enough effect; inconclusive = small, poorly fitted or top-dose-only effect; inactive = flat fitted curve, though single readings scatter.
# Molecular target: DNA repair nuclease/redox regulator APEX1 (Homo sapiens) (UniProt P27695)
# Sequence (P27695 whole entry, looked up): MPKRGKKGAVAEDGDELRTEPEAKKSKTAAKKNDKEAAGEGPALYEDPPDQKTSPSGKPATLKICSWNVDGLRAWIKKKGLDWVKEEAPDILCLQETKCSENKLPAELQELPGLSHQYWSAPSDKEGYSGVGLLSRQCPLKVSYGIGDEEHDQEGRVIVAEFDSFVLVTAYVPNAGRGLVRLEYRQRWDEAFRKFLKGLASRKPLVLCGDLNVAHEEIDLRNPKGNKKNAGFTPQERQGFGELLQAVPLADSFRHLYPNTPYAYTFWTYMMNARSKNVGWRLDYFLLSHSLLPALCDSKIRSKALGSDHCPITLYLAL
# Assay: qHTS Validation Assay for Inhibitors of the Human Apurinic/apyrimidinic Endonuclease 1 (APE1) (AID 1705)
# Conditions: purified APE1 endonuclease activity, fluorescence, titration; series mostly up to 57.1 µM
# Source text: Assay Provider: David M. Wilson, III, National Institute on Aging, NIH
# Screening Center PI: Austin, C.P.
# Screening Center: NIH Chemical Genomics Center [NCGC]
# The apurinic/apyrimidinic endonuclease APE1 is the primary mammalian enzyme responsible for the removal of abasic (or AP) sites in DNA and functions centrally in the base excision DNA repair (BER) pathway. […] Thus, targeting APE1 could improve the efficacy of current treatment paradigms by promoting selective sensitization or protection of diseased and normal cells, respectively.
# Inhibition of APE1 activity was screened by utilizing double-stranded short substrate containing tetrahydrofuran (THF) abasic site labeled with rhodamine-type fluorophore (TAMRA) at the 5'-end and with non-fluorescent Black Hole Quencher-2 (BHQ-2) at the opposing 3'-end. An increase in the fluorescence intensity due to incision of the abasic site by APE1 was used to measure the enzyme activity.
# 1. Substrate: 50 nM final concentration of TAMRA/BHQ-2 substrate dispensed throughout the plate.
# 2. Enzyme: […] nM APE1 final concentration in columns 1, 2, 5-48. Column 1 is neutral (100% activity)
# 3. Control: Pintool transfer of control inhibitor NSC-13755 to column 2 of all assay plates. Two-fold, 16 pt dilution in duplicate to produce final concentrations in the […] uM - […] nM range.
# 3. Buffer columns in columns 3 and 4 were used as negative control (no enzyme).
# Three uL of enzyme were dispensed to 1536-well Greiner black solid bottom plates. Compounds (23 nL) were transferred via Kalypsys pintool. The plates were incubated for 15 min at room temperature, and then 1 uL of substrate solution was added to start the reaction. The plates were immediately transferred into ViewLux High-throughput CCD imager (Perkin-Elmer) in order to measure the reaction progress in kinetic mode (three reads every 60 seconds) using 525 nm excitation and 598 nm emission fluorescence protocol. The fluorescence intensity difference between the third and the first time points was used to compute reaction progress.
# Potency is the fitted concentration of half-maximal effect.
row,SMILES,Potency
1,Fc1cccc(/C=N/N=C/c2cccc(F)c2)c1,inactive
2,N#C/C(=C\c1c[nH]c2ccccc12)C(=O)c1ccc(O)c(O)c1,inactive
3,COc1cc2c(CCNC(C)=O)c[nH]c2cc1Cl,inactive
4,OCC1O[C@H](O)C(Cl)C(O)C1O (stereo not given in full),inactive
5,O=C(Nc1ccccc1)c1cc([N+](=O)[O-])ccc1Cl,inactive
6,Cn1cc(C2=C(c3ccc(Cl)cc3Cl)C(=O)NC2=O)c2ccccc21,35.5 µM (active)
7,O=C(Nc1cccc(C(=O)Nc2ccc(S(=O)(=O)O)c3cc(S(=O)(=O)O)cc(S(=O)(=O)O)c23)c1)Nc1cccc(C(=O)Nc2ccc(S(=O)(=O)O)c3cc(S(=O)(=O)O)cc(S(=O)(=O)O)c23)c1,10 µM (active)
8,c1ccc(-c2ccccn2)nc1,inactive
9,OC[C@H]1O[C@@H](n2cnc3c(NC4CCCCC4)ncnc32)[C@H](O)[C@@H]1O,inactive
10,O=C1NC(O)=NC1(c1ccccc1)c1ccccc1,inactive
11,O=C(/C=C/c1ccc(O)c(O)c1)OCCc1ccccc1,inactive
12,O=c1[nH]c2cc(C(F)(F)F)ccc2n1-c1cc(C(F)(F)F)ccc1O,inactive
13,O=C1C(SCCO)=C(SCCO)C(=O)c2ccccc21,inactive
14,c1cnc2c(c1)ccc1cccnc12,inactive
15,CC(COc1ccc(/C=C/c2ccccc2)cc1)[N+](C)(C)C (stereo not given),inactive
16,CCCCCCCCCCCCCCCCCC(=O)OC(CC(=O)O)C[N+](C)(C)C (stereo not given),inactive
17,C#CCN1C(C)=C(C(=O)OC)C(c2cccc([N+](=O)[O-])c2)C(C(=O)OCC)=C1C (stereo not given),inactive
18,CC(C)Cc1ccc([C@H](C)C(=O)O)cc1,inactive
19,CN1CCC[C@H]1c1cccnc1,inactive
20,CN=c1nc(-c2ccccc2)n(-c2ccccc2)s1,inactive

row,SMILES,Potency
1,CCCCCCCCCCCCCCCC(=O)NCC(COP(=O)([O-])OCC[N+](C)(C)C)OCC (stereo not given),inactive
2,O=c1[nH]c2ccccc2n1CCCN1CCN(C(c2ccccc2)c2ccccc2)CC1,inactive
3,Cc1ccc(O)c(N=Nc2ccccc2)n1,inactive
4,Ic1ccc(N2CCN(Cc3c[nH]c4ncccc34)CC2)cc1,inactive
5,CC(=O)N[C@H](C(=O)O)C(C)(C)SN=O,inactive
6,NCCNC(=O)c1ncsc1-c1cccc(F)c1,inactive
7,CN1CCc2cccc3c2C1Cc1ccc(O)c(O)c1-3 (stereo not given),inactive
8,CC(C)(C)c1ccc(S(=O)(=O)/C=C/C#N)cc1,inactive
9,O=C(c1cc(O)c(O)c([N+](=O)[O-])c1)c1ccccc1F,inactive
10,CC12C(=O)OC(=O)C1(C)C1CCC2O1 (stereo not given),inactive
11,CN(C)C(N)=NCCC[C@H](N)C(=O)O,inactive
12,COc1cc(OC)c(/C=C2/C(=O)Nc3ccccc32)c(OC)c1,inactive
13,N=C(N)SCCc1ccc(CCSC(=N)N)cc1,inactive
14,O=C(O)[C@@H]1C[C@H](C(=O)O)N1,inactive
15,C[C@@H](NC(=O)/C(C#N)=C/c1ccc(O)c(O)c1)c1ccccc1,inactive
16,C=C[C@@H]1CN2CC[C@@H]1C[C@H]2[C@H](O)c1ccnc2ccc(OC)cc12,inactive
17,Oc1ccc(C2CNCc3sccc32)cc1O (stereo not given),inactive
18,COc1cccc(C(=O)NCCN2CCN(c3ccc(Cl)cc3)CC2)c1,inactive
19,COC(=O)c1c(C)[nH]c(C)c1C(=O)c1ccccc1Cc1ccccc1,inactive
20,O=S(=O)(c1cccc2c(I)cccc12)N1CCCNCC1,inactive
